Results on eight compounds are retold here after ChEMBL document CHEMBL1961873, “Compounds: GSK PKIS; Assays: Nanosyn kinase panel” (2012).

For orientation: inhibition means the change of the read-out against control, counted positive when it falls.

The target in assay [1] is Sphingosine kinase 1 (Homo sapiens) (UniProt Q9NYA1). The following applies: at 1 µM.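 Further: mean SPHK1 inhibition value reported from the GSK PKIS kinase panel screen.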
The target in assay [2] is T1, Sphingosine kinase 2 (Homo sapiens) (UniProt Q9NRA0).
T1 sequence (whole entry): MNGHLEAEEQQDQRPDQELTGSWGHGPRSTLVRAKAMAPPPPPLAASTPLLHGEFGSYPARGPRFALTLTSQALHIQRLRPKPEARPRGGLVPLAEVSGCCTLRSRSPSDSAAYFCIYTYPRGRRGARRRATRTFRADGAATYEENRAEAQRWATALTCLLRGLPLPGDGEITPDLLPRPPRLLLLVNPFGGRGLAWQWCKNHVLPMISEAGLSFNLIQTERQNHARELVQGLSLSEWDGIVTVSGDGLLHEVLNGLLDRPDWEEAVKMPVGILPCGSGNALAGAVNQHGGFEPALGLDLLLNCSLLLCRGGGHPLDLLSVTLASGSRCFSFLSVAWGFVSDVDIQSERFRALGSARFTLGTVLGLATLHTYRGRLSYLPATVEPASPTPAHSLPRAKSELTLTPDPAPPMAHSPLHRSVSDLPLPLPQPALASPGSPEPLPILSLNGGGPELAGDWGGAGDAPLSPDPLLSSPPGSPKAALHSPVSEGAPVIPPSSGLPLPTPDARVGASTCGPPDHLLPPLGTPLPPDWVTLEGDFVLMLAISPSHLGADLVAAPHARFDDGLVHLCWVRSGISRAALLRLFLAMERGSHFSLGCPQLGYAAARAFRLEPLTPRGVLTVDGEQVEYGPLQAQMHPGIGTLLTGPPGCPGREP
The settings on record: at 0.1 µM.

For assay [3], the target named is T1, Sphingosine kinase 2 (Homo sapiens). The following applies: at 1 µM.
Assay [4] addresses Casein kinase II subunit alpha (Homo sapiens) (UniProt P68400). The following applies: at 0.1 µM.
For assay [5] the target is unchanged. The settings on record: at 1 µM.
For assay [6], the target named is T2, Inhibitor of nuclear factor kappa-B kinase subunit alpha (Homo sapiens) (UniProt O15111).
T2 sequence (whole entry): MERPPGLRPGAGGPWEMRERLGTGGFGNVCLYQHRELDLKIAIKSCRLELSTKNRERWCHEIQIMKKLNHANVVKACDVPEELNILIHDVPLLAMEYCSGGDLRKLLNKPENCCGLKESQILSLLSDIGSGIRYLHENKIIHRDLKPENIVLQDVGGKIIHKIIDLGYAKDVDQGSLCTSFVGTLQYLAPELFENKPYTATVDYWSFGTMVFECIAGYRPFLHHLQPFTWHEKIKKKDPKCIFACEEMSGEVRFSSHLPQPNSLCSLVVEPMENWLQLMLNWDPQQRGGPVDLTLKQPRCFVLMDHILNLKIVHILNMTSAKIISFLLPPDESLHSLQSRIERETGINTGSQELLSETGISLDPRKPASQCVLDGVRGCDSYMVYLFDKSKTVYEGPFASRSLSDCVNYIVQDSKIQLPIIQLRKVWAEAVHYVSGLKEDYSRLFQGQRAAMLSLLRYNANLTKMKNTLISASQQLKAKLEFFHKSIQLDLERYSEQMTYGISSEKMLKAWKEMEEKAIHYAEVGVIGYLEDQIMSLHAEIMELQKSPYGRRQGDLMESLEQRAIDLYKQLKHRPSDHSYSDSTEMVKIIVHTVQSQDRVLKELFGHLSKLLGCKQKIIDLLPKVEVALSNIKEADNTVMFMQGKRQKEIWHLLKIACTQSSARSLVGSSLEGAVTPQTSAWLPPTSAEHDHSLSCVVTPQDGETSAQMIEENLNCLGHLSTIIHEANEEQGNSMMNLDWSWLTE
The settings on record: at 0.1 µM.

The target of assay [7] is T2, Inhibitor of nuclear factor kappa-B kinase subunit alpha (Homo sapiens). The settings on record: at 1 µM.
The target in assay [8] is T3, Inhibitor of nuclear factor kappa-B kinase subunit beta (Homo sapiens) (UniProt O14920).
T3 sequence (whole entry): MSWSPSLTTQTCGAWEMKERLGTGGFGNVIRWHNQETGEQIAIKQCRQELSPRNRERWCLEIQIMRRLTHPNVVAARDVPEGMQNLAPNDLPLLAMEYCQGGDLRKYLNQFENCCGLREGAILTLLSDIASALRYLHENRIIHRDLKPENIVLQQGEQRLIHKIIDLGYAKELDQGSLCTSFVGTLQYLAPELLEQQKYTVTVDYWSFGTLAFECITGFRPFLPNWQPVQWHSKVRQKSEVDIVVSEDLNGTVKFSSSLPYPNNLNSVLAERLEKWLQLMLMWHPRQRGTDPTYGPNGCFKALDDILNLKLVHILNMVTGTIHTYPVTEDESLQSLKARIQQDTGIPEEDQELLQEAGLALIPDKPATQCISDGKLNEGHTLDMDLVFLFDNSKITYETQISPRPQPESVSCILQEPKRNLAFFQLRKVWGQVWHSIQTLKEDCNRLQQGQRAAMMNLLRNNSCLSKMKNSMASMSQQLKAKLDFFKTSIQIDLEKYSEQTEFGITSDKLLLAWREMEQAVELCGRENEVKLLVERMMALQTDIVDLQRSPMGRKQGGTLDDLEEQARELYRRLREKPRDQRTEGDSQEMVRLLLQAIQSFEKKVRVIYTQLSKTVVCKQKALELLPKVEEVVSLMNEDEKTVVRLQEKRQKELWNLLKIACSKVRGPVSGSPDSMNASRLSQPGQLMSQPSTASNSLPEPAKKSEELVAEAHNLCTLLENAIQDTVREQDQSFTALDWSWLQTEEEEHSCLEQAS
The settings on record: at 0.1 µM.

The target of assay [9] is T3, Inhibitor of nuclear factor kappa-B kinase subunit beta (Homo sapiens). The settings on record: at 1 µM.
The target in assay [10] is T4, Inhibitor of nuclear factor kappa-B kinase subunit epsilon (Homo sapiens) (UniProt Q14164).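 Further: mean inhibition of IKKε reported, from the GSK PKIS dataset.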
T4 sequence (whole entry): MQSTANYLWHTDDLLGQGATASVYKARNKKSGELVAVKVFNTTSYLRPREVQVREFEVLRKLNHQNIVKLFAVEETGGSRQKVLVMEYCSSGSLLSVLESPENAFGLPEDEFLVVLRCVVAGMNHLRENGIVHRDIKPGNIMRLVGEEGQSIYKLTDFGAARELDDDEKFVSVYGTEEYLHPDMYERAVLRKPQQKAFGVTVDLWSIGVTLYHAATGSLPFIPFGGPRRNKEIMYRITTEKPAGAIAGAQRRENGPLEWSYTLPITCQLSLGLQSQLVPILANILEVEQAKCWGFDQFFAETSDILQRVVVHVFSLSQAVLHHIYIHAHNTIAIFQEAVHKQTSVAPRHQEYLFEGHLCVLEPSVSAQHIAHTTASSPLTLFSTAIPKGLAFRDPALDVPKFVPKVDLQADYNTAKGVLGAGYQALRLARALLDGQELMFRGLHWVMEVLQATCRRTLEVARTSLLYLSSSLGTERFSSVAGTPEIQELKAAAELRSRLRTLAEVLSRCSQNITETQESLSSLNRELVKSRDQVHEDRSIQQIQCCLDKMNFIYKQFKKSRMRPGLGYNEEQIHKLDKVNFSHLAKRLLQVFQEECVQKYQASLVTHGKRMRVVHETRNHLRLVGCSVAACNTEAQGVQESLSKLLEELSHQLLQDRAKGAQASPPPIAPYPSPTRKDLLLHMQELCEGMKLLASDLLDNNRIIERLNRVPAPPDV
The following applies: at 0.1 µM.

Sphingosine kinase 1 (Homo sapiens), sequence (Q9NYA1 whole entry): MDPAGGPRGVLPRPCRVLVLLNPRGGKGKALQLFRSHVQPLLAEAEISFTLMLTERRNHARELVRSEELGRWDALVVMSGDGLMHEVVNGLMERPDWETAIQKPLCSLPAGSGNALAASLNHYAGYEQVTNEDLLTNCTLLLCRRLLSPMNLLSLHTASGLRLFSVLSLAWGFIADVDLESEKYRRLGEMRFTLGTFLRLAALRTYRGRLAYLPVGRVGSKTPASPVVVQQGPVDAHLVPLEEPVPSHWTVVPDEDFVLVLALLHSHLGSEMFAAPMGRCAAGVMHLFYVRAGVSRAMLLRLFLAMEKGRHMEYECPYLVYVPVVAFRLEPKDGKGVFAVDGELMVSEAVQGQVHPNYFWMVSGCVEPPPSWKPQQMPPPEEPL
Casein kinase II subunit alpha (Homo sapiens), sequence (P68400 whole entry, looked up): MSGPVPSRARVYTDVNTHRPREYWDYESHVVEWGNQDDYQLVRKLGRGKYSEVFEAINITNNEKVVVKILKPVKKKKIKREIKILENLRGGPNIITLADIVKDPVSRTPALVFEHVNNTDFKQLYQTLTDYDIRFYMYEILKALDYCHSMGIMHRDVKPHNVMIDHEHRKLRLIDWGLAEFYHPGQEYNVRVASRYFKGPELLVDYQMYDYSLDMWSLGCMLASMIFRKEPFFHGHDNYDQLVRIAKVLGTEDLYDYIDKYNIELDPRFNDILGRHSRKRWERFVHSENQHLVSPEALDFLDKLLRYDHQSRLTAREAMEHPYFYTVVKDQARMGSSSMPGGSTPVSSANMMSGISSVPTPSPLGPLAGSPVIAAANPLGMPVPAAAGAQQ

Consider `O=C1NC(=O)C(N2CCc3ccccc32)=C1c1ccc(Cl)cc1`, for which the inhibition is 2.74% in assay [1]; 0.69% in [2]; 0.87% in assay [3]; 1.59% in assay [4]; -1.39% in [5]; 5.45% in assay [6]. The inhibition in [7] was found to be 4.39%; in [8], 5.07%; in assay [9], 4.89%; in assay [10], 3.79%.

For `Nc1ncnc2occ(-c3ccc(NC(=O)Nc4cccc(C(F)(F)F)c4)cc3)c12`, the inhibition is -6.26% in assay [1]; 0.27% in assay [2]; 1.95% in assay [3]; 7.18% in assay [4]; 4.76% in assay [5]; 6.44% in assay [6]. Further, the inhibition was 11.1% in assay [7], 6.2% in [8], 7.53% in assay [9] and 8.03% in assay [10].

On to `COc1ccc(COc2ccc(Cc3cnc(N)nc3N)cc2OC)cc1`, for which the inhibition in assay [1] is -2.38%; in [2], 0.09%; in assay [3], -0.88%; in [4] it was -2.39%; in [5], -8.59%; in assay [6], 2.25%. Further, the inhibition was -7.71% in [7], -1.1% in [8], -1.34% in [9] and -1.79% in assay [10].

Consider `Fc1cccc(COc2ccc(Nc3ncnc4cc(-c5ccc[nH]5)sc34)cc2Cl)c1`, for which the inhibition was 4.94% in [1]; 0.87% in assay [2]; -0.25% in assay [3]; 1.61% in [4]; 2.66% in assay [5]; 2.16% in assay [6]. In addition, the inhibition in [7] was determined as 1.99%; in [8], 2.5%; in [9] it was 1.35%; in assay [10], 2.66%.

For `CS(=O)(=O)CCNCc1ccc(-c2ccc3ncnc(Nc4ccc(OCc5cccc(F)c5)c(C(F)(F)F)c4)c3c2)o1`, the inhibition in [1] is -2.4%; in assay [2], 0.03%; in [3] it was 0.79%; in assay [4], 3.22%; in assay [5], 5.65%; in assay [6], 7.6%. Besides, the inhibition in assay [7] amounted to 5.45%; in assay [8], 5.87%; in [9], 5.15%; in [10], 5.42%.

For `CCn1c(-c2nonc2N)nc2ccncc21`, the inhibition is -0.31% in assay [1]; -1.06% in [2]; 0.26% in [3]; -4.19% in assay [4]; -5.18% in assay [5]; -7.12% in assay [6]. For the same compound, the values for the inhibition in assay [8], in assay [9] and in assay [10] were 5.3%, 3.24% and 3.33%, respectively.

As to `CCCN1CCC=C(c2ccc(Nc3nc(Nc4ccccc4C(N)=O)c4cc[nH]c4n3)c(C)c2)C1`, the inhibition is 1.28% in assay [1]; -1.02% in assay [2]; 0.04% in assay [3]; 33.7% in assay [4]; 72% in assay [5]; 13.6% in assay [6]. Besides, the inhibition in assay [7] was determined as 16%; in assay [8] it was 5.1%; in assay [9], 8.74%; in assay [10] it was 9.65%.

For the compound `Cc1ccc(C(=O)NC2CCCCC2)cc1-c1ccc(C(=O)NCC2CC2)cc1`, the inhibition is -0.86% in assay [1]; -0.91% in assay [2]; -1.61% in assay [3]; 0.66% in assay [4]; -5.06% in assay [5]; -3.35% in assay [6]. For the same compound, the inhibition in assay [7] is -8.02%; in assay [8], 3.29%; in [9], -2.31%; in assay [10], 1.75%.
